Consider eight compounds from PubChem BioAssay (NCI).

Test systems include SK-MEL-2 melanoma; EKVX NSCLC; SN12C renal; UO-31 renal; TK-10 renal; ACHN renal; CAKI-1 renal; A498 renal; MOLT-4 leukemia; SR leukemia; RPMI-8226 leukemia; OVCAR-8 ovarian; OVCAR-5 ovarian; SK-OV-3 ovarian; IGROV1 ovarian; OVCAR-3 ovarian; HS 578T breast; NCI/ADR-RES ovarian; OVCAR-4 ovarian.
Common to all, as to test: NCI-60 one-dose screen, 48 h (100 = growth as untreated, 0 = no growth, -100 = all killed)
Conditions in all cases: 10 µM unless noted

This is part of a sample that, as a whole, favours compounds with a hit. Of some 83,000 tested, about 20% had one in any assay.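 Growth was measured after 48 h exposure to one concentration of compound in 96-well plates. Values under 10 count as active.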 Values without a mark were called inactive. The source made the active and inactive calls.

For `NS(=O)(=O)c1cnccc1Sc1ccncc1S(N)(=O)=O`, the growth with SK-MEL-2 melanoma is 119%; in the experiment with EKVX NSCLC it was 96.9%; in the experiment with SN12C renal it was 100%; in the experiment with UO-31 renal it was 80%; in the experiment on TK-10 renal, 99.6%; in the experiment on ACHN renal, 106%. Further, the growth is 98.2% in the experiment with CAKI-1 renal; 104% in the experiment with A498 renal; 86.3% in the experiment with MOLT-4 leukemia; 92.2% in the experiment with SR leukemia; 86.2% with RPMI-8226 leukemia; 96% in the experiment on OVCAR-8 ovarian. Further, the growth with OVCAR-5 ovarian is 101%; with SK-OV-3 ovarian it was 95.6%; in the experiment on IGROV1 ovarian it was 6.71% (active); in the experiment on OVCAR-3 ovarian it was 103%; in the experiment with HS 578T breast it was 94.5%; with NCI/ADR-RES ovarian it was 98.9%.

For the compound `NC(=N\N=C/c1cccc([N+](=O)[O-])c1)/C(N)=N\N=C/c1cccc([N+](=O)[O-])c1`, the growth is 75% in the experiment on SK-MEL-2 melanoma; 79.5% with EKVX NSCLC; 86.8% with SN12C renal; 107% with UO-31 renal; 27.6% in the experiment on TK-10 renal; 94% in the experiment on ACHN renal. In addition, the growth in the experiment with CAKI-1 renal was 53.8%; with A498 renal, 61.5%; with MOLT-4 leukemia, 86%; in the experiment with SR leukemia, 71.3%; in the experiment with RPMI-8226 leukemia, 70.5%; with OVCAR-8 ovarian, 57.8%. The growth in the experiment with OVCAR-5 ovarian was 101%; with SK-OV-3 ovarian, 61.1%; in the experiment with IGROV1 ovarian it was 96.1%; in the experiment with OVCAR-3 ovarian, 42.9%; in the experiment with HS 578T breast, -11.6% (active); with NCI/ADR-RES ovarian, 80.5%.

Consider `C=CCn1c(C)nc2cc(Nc3nc(Cl)nc4ccccc34)ccc21`, for which the growth in the experiment with SK-MEL-2 melanoma was 99.5%; with EKVX NSCLC it was 93.7%; in the experiment with SN12C renal it was 97.3%; in the experiment with UO-31 renal, 93.8%; with TK-10 renal, 114%; in the experiment on ACHN renal, 103%. For the same compound, the growth was 87.2% in the experiment on CAKI-1 renal; 55.4% in the experiment with A498 renal; 78.7% with MOLT-4 leukemia; 94.7% in the experiment on SR leukemia; 75.2% in the experiment on RPMI-8226 leukemia; 93.8% in the experiment with OVCAR-8 ovarian. In addition, the growth in the experiment on OVCAR-4 ovarian is 91.2%; in the experiment on SK-OV-3 ovarian, 122%; with IGROV1 ovarian, 116%; in the experiment with OVCAR-3 ovarian it was 102%; in the experiment on HS 578T breast, 92.7%; with NCI/ADR-RES ovarian it was 90.3%.

Turning to `Cn1c(-c2c(N)n(Cc3cccnc3)c3nc(C#N)c(C#N)nc23)nc2ccccc21`, the growth with SK-MEL-2 melanoma is 107%; with EKVX NSCLC it was 87.1%; in the experiment with SN12C renal it was 106%; in the experiment on UO-31 renal, 31.5%; with TK-10 renal, 55.5%; in the experiment on ACHN renal it was 85.8%. Besides, the growth was 92.1% with CAKI-1 renal; 98.9% with A498 renal; 74.1% in the experiment on MOLT-4 leukemia; 40.1% with SR leukemia; 94.5% with RPMI-8226 leukemia; 80.5% with OVCAR-8 ovarian. Also, the growth was 78% in the experiment on OVCAR-5 ovarian; 102% in the experiment on OVCAR-4 ovarian; 116% with SK-OV-3 ovarian; 99.5% in the experiment on OVCAR-3 ovarian; 106% in the experiment on HS 578T breast; 95.5% in the experiment on NCI/ADR-RES ovarian.

Turning to `Cc1ccc(C(=O)COc2cccc(/C=C3\Oc4ccccc4C3=O)c2)cc1`, the growth in the experiment on SK-MEL-2 melanoma was 105%; in the experiment on EKVX NSCLC, 97.1%; in the experiment with SN12C renal, 105%; in the experiment on UO-31 renal, -37.1% (active); in the experiment with TK-10 renal, 114%; in the experiment on ACHN renal it was 97.6%. Further, the growth in the experiment with CAKI-1 renal is 47.6%; in the experiment on A498 renal, 147%; with MOLT-4 leukemia it was 73.8%; in the experiment on SR leukemia it was 71.9%; with RPMI-8226 leukemia, 106%; in the experiment on OVCAR-8 ovarian, 106%. The growth in the experiment with OVCAR-5 ovarian is 106%; with OVCAR-4 ovarian it was 85.7%; with SK-OV-3 ovarian, 134%; with OVCAR-3 ovarian, 96.6%; in the experiment with HS 578T breast it was 322%; in the experiment with NCI/ADR-RES ovarian, 88.3%.

For the compound `CCOC(=O)/C=C/c1cc2cc(-c3csc4ccccc34)ccc2[nH]1`, the growth was 101% in the experiment on SK-MEL-2 melanoma; 72.7% in the experiment on EKVX NSCLC; 91.8% with SN12C renal; 36.2% with UO-31 renal; 121% in the experiment on TK-10 renal; 90.8% in the experiment with ACHN renal. For the same compound, the growth was 69.4% with CAKI-1 renal; 89.8% in the experiment on A498 renal; 12.2% with MOLT-4 leukemia; 0.282% (active) in the experiment on SR leukemia; 47.4% in the experiment on RPMI-8226 leukemia; 19.6% with OVCAR-8 ovarian. For the same compound, the growth in the experiment on OVCAR-5 ovarian was 101%; in the experiment with OVCAR-4 ovarian, 92.3%; in the experiment on SK-OV-3 ovarian, 132%; with OVCAR-3 ovarian it was 77.1%; in the experiment on HS 578T breast, 67.2%; in the experiment with NCI/ADR-RES ovarian, 30.8%.

As to `COc1ccc(/C=c2\nc3n(-c4ccccc4)c4nc5c6c(sc5c(=N)n4n-3c2=O)CCCC6)cc1`, the growth with SK-MEL-2 melanoma was 99.4%; with EKVX NSCLC it was 67%; in the experiment with SN12C renal, 86.4%; in the experiment on UO-31 renal, 49.5%; in the experiment with TK-10 renal it was 124%; in the experiment on ACHN renal, 75.1%. Further, the growth in the experiment with CAKI-1 renal is 72.9%; in the experiment on A498 renal it was 58.9%; with MOLT-4 leukemia it was 56.3%; in the experiment on SR leukemia it was 61.5%; in the experiment on RPMI-8226 leukemia it was 80.1%; in the experiment on OVCAR-8 ovarian, 89.3%. Besides, the growth with OVCAR-5 ovarian is 104%; in the experiment with OVCAR-4 ovarian, 82%; in the experiment on IGROV1 ovarian, 61.4%; in the experiment with OVCAR-3 ovarian, 88.2%; in the experiment with HS 578T breast, 85.6%; with NCI/ADR-RES ovarian, 83.1%.

Turning to `CN(C)c1ccc(-c2cc(-c3ccc(Nc4nc(Nc5ccc(Cl)cc5)nc(Nc5ccc(Cl)cc5)n4)cc3)no2)cc1`, the growth in the experiment on SK-MEL-2 melanoma was 31.6%; in the experiment on EKVX NSCLC, 41.3%; in the experiment with SN12C renal, 53.8%; in the experiment on UO-31 renal, 23.5%; with TK-10 renal, 48.4%; with ACHN renal, 46.5%. Besides, the growth in the experiment with CAKI-1 renal is 39.7%; in the experiment with A498 renal, 67.5%; in the experiment on MOLT-4 leukemia, -24.7% (active); with SR leukemia, -39.3% (active); in the experiment on OVCAR-8 ovarian, 49.7%; in the experiment on OVCAR-5 ovarian, 54.6%. The growth in the experiment with OVCAR-4 ovarian was 41.6%; with SK-OV-3 ovarian, 80.1%; in the experiment with IGROV1 ovarian it was 22.4%; with OVCAR-3 ovarian, 29.8%; in the experiment on HS 578T breast, 13.6%; in the experiment on NCI/ADR-RES ovarian, 41.1%.
